Test [1] is described as follows: qHTS assay to identify small molecule agonists of the hypoxia (HIF-1) signaling pathway - cell viability counter screen (AID 1224844; calls by dose curve; note: nearly all actives have a fitted effect of over 50% in size; note: potency is the fitted concentration of half-maximal effect). The essentials:
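Cells (HRE-bla ME-180, 2,000 per well) sat 5 hrs at 37C, got compound for 17 hrs, were read for CCF4-AM FRET, and were finally lysed with CellTiter-Glo for a 30 min room-temperature luminescence read.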
On the technique in general: qHTS replaces the single test concentration by a dilution series.

The nature of test [2]: qHTS assay to identify small molecule agonists of H2AX (AID 1224845; active = well fitted activation curve with a large enough effect in the signal ratio in the repeat runs, not every such curve was filed as active; the % refers to the signal ratio; note: potency is the fitted concentration of half-maximal effect). The essentials:
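Phospho-H2AX Ser139 measured by HTRF (ex 320 nm; em 665 and 620 nm) after 24 hr antibody incubation. Compounds, 15 concentrations, 0.76% DMSO, were applied to CHO-K1 cells for 3hr at 37C before lysis.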

Test [3] in a line: qHTS assay to identify small molecule agonists of H2AX - cell viability counter screen (AID 1224847; calls by dose curve; note: nearly all actives have a fitted effect of over 30% in size; note: potency is the fitted concentration of half-maximal effect). In outline: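 Wild-type CHO-K1 cells (10% FBS medium) were plated overnight at 37C, exposed to compounds at 15 concentrations for 3 hr at 37C (0.76% DMSO final), and viability was read as CellTiter-Glo luminescence after 30 min at room temperature.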
Test [4] in a line: qHTS assay to identify small molecule antagonists of the estrogen related receptor (ERR) signaling pathway from Tox21 library (AID 1224848). Note: nearly all actives have a fitted effect of over 50% in size. Note: potency is the fitted concentration of half-maximal effect. In outline:
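Reading was by luminescence 30 min after ONE-Glo addition. Before that, ERR cells at 2,000 per well had rested 6 h at 37 C/5% CO2 and then received pin-tooled compounds in DMSO for 18 h at 37 C.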

Test [5] in a line: qHTS assay to identify small molecule agonists of the estrogen related receptor (ERR) signaling pathway from Tox21 library (AID 1224849; calls by dose curve; note: nearly all actives have a fitted effect of over 15% in size). The following applies: ERR reporter cell line, ONE-Glo luciferase, 18 h; at 92.4 µM (top of the series) unless noted. In outline:
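Screening used an NTP-provided ERR luciferase cell line. Compounds in DMSO were added 6 h after seeding and left 18 h at 37 C before a 30 min ONE-Glo step and luminescence reading.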

Test [6] in a line: qHTS RealTime-Glo MT Cell Viability Assay in HepG2 cells - 24 hour (AID 1224867). Note: nearly all actives have a fitted effect of over 50% in size. Note: potency is the fitted concentration of half-maximal effect. The essentials:
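HepG2 suspension premixed with RealTime-Glo reagents is plated at 600 cells per well and left 5 h at 37 C/5% CO2. Compounds in DMSO then go in, and bioluminescence reflecting viable cell number is recorded over 40 h.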

A short description of test [7]: qHTS RealTime-Glo MT Cell Viability Assay in HEK293 cells - 32 hour (AID 1224868). Note: nearly all actives have a fitted effect of over 50% in size. Note: potency is the fitted concentration of half-maximal effect. In outline: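 Reads taken at 0, 8, 16, 24, 32 and 40 h from the same wells. HEK293 cells (600/well) carried RealTime-Glo reagents from seeding, with compound added after a 5 h settle at 37 C.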
A short description of test [8]: A CellTox Green Cytotoxicity Assay to monitor cytotoxicity in HEK293 cells - 0 hour (AID 1224869). Note: nearly all actives have a fitted effect of over 50% in size. In outline:
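Fluorescence intensity, read at 0, 8, 16, 24, 32 and 40 h of compound treatment, reflected dye binding to DNA of dead HEK293 cells; compounds (23 nL, DMSO) were added 5 h after plating cells with reagent.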

Test [9] is described as follows: qHTS assay to identify small molecule agonists of the hypoxia (HIF-1) signaling pathway (AID 1224846; active = well fitted activation curve with a large enough effect in the signal ratio in the repeat runs, not every such curve was filed as active; the % refers to the signal ratio). In outline:
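A low-serum medium (0.5% dialyzed FBS) holding 2,000 HRE-bla ME-180 cells per well is preincubated for 5 hrs, dosed with compounds by pintool, and kept a further 17 hrs at 37C, 5% CO2 before CCF4-AM FRET detection of beta-lactamase.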

A number with no mark means an inactive call. Records with an inconclusive call do not appear. The source made the active and inactive calls. Unless noted, calls come from the whole dose curve; as a rule, active = well fitted curve in the direction sought with a large enough effect in the repeat runs; inconclusive = weak or mixed curves; inactive = no such curve, though single readings can be large; an effect the other way counts as inactive or inconclusive.
% is set by controls: 0 for no effect and ±100 for the full control effect.

On to `CC(O)Cn1cnc2c1c(=O)n(C)c(=O)n2C` (stereo not given), for which the Potency result in [1], in test [2], in test [3], in test [4], in test [6] and in [7] was “inactive” throughout. Further, in [8], the Potency entry is “inactive”. Besides, the activity change, positive = activation in test [5] was 0.481% [at 42.5 µM].
Take `CC/C=C\C/C=C\C/C=C\CCCCCCCC(=O)OCC`: the molecule was called inactive in test [9]. Besides, the Potency result in test [3], in test [6], in test [7] and in test [8] was “inactive” throughout. In addition, the activity change, positive = activation in test [5] is -28.4%.
As to `Nc1ccc(NC(=O)c2ccc(N)cc2)cc1`, the Potency result in test [1], in test [4], in test [7] and in test [8] was “inactive” throughout. The molecule was classed as inactive in test [9].
Take `O=c1[nH]c2cc(C(F)(F)F)c(N3CCOCC3)cc2n(CP(=O)(O)O)c1=O`: the Potency result in test [1], in test [2], in test [6], in test [7] and in test [8] was “inactive” in each case. In addition, the outcome in test [9] was inactive.
Turning to `CO[C@@H]1[C@@H](OC)[C@H](C)[C@@](O)(CC(=O)O)O[C@H]1[C@H](C)[C@H]1O[C@@]2(CC[C@@](C)([C@H]3CC[C@@](C)([C@@H]4O[C@@H]([C@H]5O[C@](C)(O)[C@H](C)C[C@@H]5C)C[C@@H]4OC4C[C@H](OC)[C@@H](OC)[C@H](C)O4)O3)O2)C[C@H](O)[C@H]1C` (stereo not given in full), the Potency entry in [2] and in [8] was “inactive” throughout. The Potency is 5.35 µM (active) in test [6] and 3.01 µM (active) in test [7].
Consider `Cc1cn([C@H]2C[C@H](F)[C@@H](CO)O2)c(=O)[nH]c1=O`, for which the Potency entry in test [1], in [6], in test [7] and in test [8] was “inactive” throughout. Further, the Potency in test [2] is 0.0438 µM (active). Besides, the outcome in [9] was inactive.
With `Nc1cccc2c(N)cccc12`, the molecule was called inactive in test [9]. Besides, the Potency entry in test [3] and in [8] was “inactive” throughout.
As for `CCN(CC)C(=O)N1CCN(C)CC1`, the Potency entry in test [1], in test [2], in test [3], in test [4], in test [6] and in [7] was “inactive” throughout. Besides, the Potency entry in test [8] is “inactive”. The activity change, positive = activation in test [5] is 6.11% [at 42.5 µM].
For `CC(=O)OCC(=O)[C@@]1(OC(C)=O)[C@@H](C)C[C@H]2[C@@H]3C[C@H](F)C4=CC(=O)C=C[C@]4(C)[C@@]3(F)[C@@H](O)C[C@@]21C`, the Potency result in [2], in test [3], in [6], in [7] and in test [8] was “inactive” each time.
Consider `CCN(CC)c1cccc(O)c1`, for which the Potency entry in [1], in test [3], in test [4], in test [6] and in test [8] was “inactive” throughout. For the same molecule, the call in test [9] was inactive. Also, in [5], the activity change, positive = activation is 2.77%.
Regarding `O=C(O)CCC(=O)OC[C@@H](NC(=O)C(Cl)Cl)[C@H](O)c1ccc([N+](=O)[O-])cc1`, the Potency entry in [1], in test [2], in test [6], in test [7] and in [8] was “inactive” in each case. The result in test [9] was inactive.
Turning to `c1ccc(CCCc2ccncc2)cc1`, the Potency entry in test [2], in [6], in test [7] and in test [8] was “inactive” throughout. Besides, the result in [9] was inactive.
On to `CC1CCCC(=O)C1=O` (stereo not given), for which the Potency result in [1], in [2], in test [6], in test [7] and in test [8] was “inactive” in each case. Further, the call in test [9] was inactive.
On to `O=C1CC[C@@H](C(=O)O)N1`, for which the Potency result in test [1], in test [2], in [4], in test [6] and in [8] was “inactive” in each case. Also, in test [9], the molecule was called inactive. Moreover, in test [5], the activity change, positive = activation was 3.84% [at 42.5 µM].
With `Cc1c(C2(c3cc(Br)c(O)c(Br)c3C)OS(=O)(=O)c3ccccc32)cc(Br)c(O)c1Br`, the values for the Potency in test [1], in test [3] and in test [4] were 16.9 µM (active), 9.77 µM (active) and 11.8 µM (active), respectively. For the same molecule, the molecule was classed as inactive in test [9]. Also, in [5], the activity change, positive = activation is -68%. The Potency result in test [6], in test [7] and in test [8] was “inactive” throughout.
`O=C(c1ccccc1)c1ccc(O)cc1`: the Potency result in test [1], in [6], in [7] and in [8] was “inactive” each time. Also, in [9], the result was inactive. The activity change, positive = activation in test [5] was -59.8%.
For the molecule `CCCc1nc2c(C)cc(-c3nc4ccccc4n3C)cc2n1Cc1ccc(-c2ccccc2C(=O)O)cc1`, the Potency entry in [1], in test [2] and in test [3] was “inactive” in each case.
Consider `CCSC(=O)N(CC)CC`, for which the Potency result in test [1], in test [2], in [6], in [7] and in test [8] was “inactive” throughout. Besides, in [9], the molecule was called inactive.

The values are drawn from PubChem BioAssay (Tox21).
